Rows were chosen to be rich in hits. Some 14% of all compounds tested hit in one or more screens of this group.
Sm TGR block: inhibitors of Schistosoma mansoni thioredoxin glutathione reductase; purified TGR, DTNB reduction, TNB absorbance 405 nm; Potency, µM (top dose mostly 114 µM), usual class: inhibitors; 360,000 tested, 3% active; further: nearly all actives have a fitted effect of over 60% in size
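TGR 20 nM + NADPH 100 uM (dispensed conc.), cpd preinc 15 min RT; start with NADPH (500 uM addition) then DTNB (15 mM addition). Kinetic TNB absorbance, 405 nm filter. Four-parameter Hill fit across titration.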
HCMV antiviral: inhibitors of human cytomegalovirus. HFF cells, HCMV-luciferase reporter, 72 h; active compounds read low. activity change, negative = inhibition, % at 57.5 µM. 410,000 tested, 4.5% active. AID 1259415; in the data active means activity change below about -60%; inconclusive means no clear call, values can overlap the other calls; inactive means above about -39%
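Screen run at 2 compound doses on HFFs infected with reporter HCMV, MOI 1 PFU/cell. Luciferase activity from cell lysates at 72 h post infection gave inhibition relative to buffer-only and Salinomycin wells.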
Giardia FBPA inh: inhibitors of Giardia lamblia fructose-1,6-bisphosphate aldolase; A8B2U2; purified Giardia FBPA; Potency, µM (doses to about 59.6 µM), hits mostly inhibitors; 290,000 tested, 0.71% active; AID 2451; further: nearly all actives have a fitted effect of over 55% in size
Target sequence (A8B2U2 whole entry, looked up): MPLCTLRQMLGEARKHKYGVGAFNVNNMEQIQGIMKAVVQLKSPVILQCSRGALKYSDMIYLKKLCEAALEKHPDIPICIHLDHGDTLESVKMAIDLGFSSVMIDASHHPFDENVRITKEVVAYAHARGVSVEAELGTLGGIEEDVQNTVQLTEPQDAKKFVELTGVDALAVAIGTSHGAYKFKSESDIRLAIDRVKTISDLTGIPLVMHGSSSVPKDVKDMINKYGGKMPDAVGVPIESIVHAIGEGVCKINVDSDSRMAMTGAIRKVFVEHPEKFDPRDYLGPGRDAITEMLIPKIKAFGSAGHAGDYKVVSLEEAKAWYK
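Giardia FBPA (40 nM reagent) was preincubated 10 min at RT with compound (up to 57.5 uM final), then substrate plus GAPDH/TPI/NAD/arsenate coupling system with diaphorase/resazurin was added; resorufin fluorescence (525/598 nm) was read after 20 min.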
Pf growth 48h: P. falciparum growth inhibition at 48 hours (one generation); P. falciparum luciferase growth in erythrocytes, 48 h; Potency, µM (top dose mostly 28.7 µM), actives largely listed as inhibitors; 310,000 tested, 5.9% active
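First compound was added to culture medium, then infected red cells at 0.1% parasitemia and 2% hematocrit (final). After incubation at 37 C under 5% CO2, luciferase detection reagent was dispensed and light output recorded.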
Pf growth 96h: P. falciparum growth inhibition at 96 hours | Potency, µM (titrated, usually from 28.7 µM), most hits filed as inhibitors | AID 504834 | 320,000 tested, 6.9% active | P. falciparum luciferase reporter growth, 96 h
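Luminescence readout: decreased luciferase signal marks inhibited growth of reporter-expressing P. falciparum in infected red cells (2% hematocrit, 0.05% parasitemia final), exposed to compound two generations (96 h, 37 C, 5% CO2).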
Hits are given with their value; n = inactive; u = inconclusive; x = not tested or not shown; [ ] = remark or other dose. Unless noted, the call rests on the fitted dose curve; in most records, active means well fitted curve in the direction sought with a large enough effect; inconclusive means small, poorly fitted or top-dose-only effect, or another doubt; inactive means no such curve, though single readings can be large; an effect the other way counts as inactive or inconclusive.

SMILES	Sm TGR block	HCMV antiviral	Giardia FBPA inh	Pf growth 48h	Pf growth 96h
O=C(Nc1cc(F)ccc1F)N1CC(=O)N2[C@@H](CO)[C@H](c3ccc(Br)cc3)[C@@H]2C1	x	n	x	x	x
O=C(CN1C(=O)NC2(CCc3ccccc32)C1=O)c1ccc(F)cc1 (centres undefined)	n	n	x	n	n
COc1ccc(C(=O)N2CCN(c3nc(C4CC4)nc4sc(C)c(C)c34)CC2)cc1	n	n	n	12µM	n
Cc1cc(C(=O)CN2C(=O)c3ccccc3S2(=O)=O)c(C)n1CC1CCCO1 (centres undefined)	n	-100	n	2.1µM	n
Cn1cccc([N+](=O)[O-])c1=O	x	n	x	x	x
CCCC(=O)N(Cc1cc(=O)[nH]c2ccccc12)c1ccc(C)cc1C	n	n	n	u	u
COc1ccc(C2C(C#N)=C(N)Oc3c2ccc2cccnc32)cc1OC (centres undefined)	x	-100.5	n	u	u
CN(C)c1ccc2cc3c(c(S(=O)(=O)c4ccccc4)c2c1)CCC3	x	n	x	x	x
O=[N+]([O-])c1ccc(Sc2cccc3cccnc23)c2cccnc12	n	-101	u	u	u
O=C(COC(=O)c1ccccc1C(=O)c1ccc(Cl)cc1)NCCc1ccccc1	n	-76.3	n	n	u
CN1CCCCC(NC(=O)c2ccc(F)cc2)C1=O (centres undefined)	x	n	x	x	x
CCCCOC(=O)n1c(=O)oc2ccccc21	n	-101.1	n	n	u
O=C(Nc1ccc(SC(F)F)cc1)c1ccc2c(=O)n3c(nc2c1)CCC3	n	-70	x	n	n
Cc1cccc(C)c1NC(=O)COC(=O)c1ccc([N+](=O)[O-])o1	n	n	n	u	n
COc1ccc(OC2CCN(S(=O)(=O)c3ccccc3)CC2)cc1	n	n	n	n	n
COc1ccc(C2c3ccc(O)cc3Oc3ncn(CCCO)c(=N)c32)cc1 (centres undefined)	n	n	n	u	u
O=C(COC(=O)c1ccc(Br)o1)Nc1nc2ccccc2s1	n	n	n	n	n
CCOC(=O)c1c2c3c(c(Cl)ccc3[nH]c1=O)C(=O)c1ccccc1-2	n	-97	n	n[5.75 µM]	n
Cc1cc(F)ccc1N1CCC(N2CCN(C(C)C)C(CCO)C2)CC1 (centres undefined)	40µM	n	n	n	10µM
COc1ccc(OCC(O)CN2CCN(Cc3ccc4c(c3)OCO4)CC2)cc1 (centres undefined)	n	n	n	n	n
CCCC(=O)N(Cc1cc(=O)[nH]c2ccccc12)c1ccccc1OC	n	n	n	7.4µM	12µM
CC(NC(c1ccccc1)c1ccccc1)C(=O)N1CCCc2ccccc21 (centres undefined)	n	n	n	10µM	10µM
COc1ccc(CN2CCN(C(=O)c3cccc4ccccc34)CC2)cc1OC	n	n	u	n	u
CCCSC1=C(C#N)C(c2ccc(OC)cc2)C2=C(CC(C)(C)CC2=O)N1 (centres undefined)	n	n	n	u	u
NC(N)=N/N=C/c1ccccc1Cl	n	n	n	12µM	10µM
SMILES	Sm TGR block	HCMV antiviral	Giardia FBPA inh	Pf growth 48h	Pf growth 96h
Cc1ccc2nc(C)cc(C(=O)NC3CCCCCC3)c2c1	x	n	x	x	x
Cc1ccc(NC(=O)COC(=O)C2CCN(c3ccc(C(F)(F)F)cn3)CC2)cc1	n	-73	x	n	n
Cn1c(=O)c(=O)n(C)c2cc([N+](=O)[O-])c([N+](=O)[O-])cc21	20µM	n	n	n	u
CC(Oc1cccc(Cl)c1)C(=O)Nc1ccc(S(=O)(=O)N(C)C2CCN(C)CC2)cc1 (centres undefined)	n	n	x	9.3µM	u
CCC(=O)N1CCN(c2ccc(-n3c(=O)ccc4cnc5ccc(-c6cnc7ccccc7c6)cc5c43)cc2C(F)(F)F)CC1	x	-83	x	x	x
Cc1ccc(S(=O)(=O)Nc2cc(C(=O)NCCN(C)C)ccc2N2CCCCC2)cc1	n	n	n	9.3µM	u
